Bioassay records deposited in PubChem by National Center for Advancing Translational Sciences (NCATS).
ATXN2 expr inh – Primary qHTS for Inhibitors of ATXN expression | Potency, µM (highest dose often 57 µM), for inactives: at the top dose activity change, negative = inhibition, hits mostly inhibitors | HEK-293 ATXN2-luciferase reporter, luminescence, 24 h | 360,000 compounds, 0.72% hits | AID 1745845, 2022; also: % is scaled to controls: 0 for no effect and ±100 for the full control effect; nearly all actives have a fitted effect of over 55% in size
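ATXN2-luciferase reporter cells (luciferase flanked by upstream and downstream ATXN2 gene portions) were treated 24 h at 37 °C with compounds at up to 57 uM. SteadyGlo luminescence gave expression; GF-AFC fluorescence gave viability.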
HT1080NT lethal – qHTS for induction of synthetic lethality in tumor cells producing 2HG: qHTS for the HT-1080-NT fibrosarcoma cell line; HT-1080-NT fibrosarcoma viability, CellTiter-Glo ATP luminescence, 48 h; Potency, µM (series often up to 46.1 µM), without a hit: top-dose activity, negative = less viability, actives largely listed as cytotoxic; 360,000 compounds, 1.6% hits;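 also: NT is the 2HG producing partner of a matched IDH1 knockdown line; 0% = DMSO-treated cells and -100% = media-only wells without cells; nearly all actives have a fitted effect of over 55% in size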
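Fibrosarcoma NT cells, 750 per well in 5% FBS RPMI, were exposed to compound for 48 hours. Viability: CellTiter-Glo luminescence.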
HT1080 IDH1KD tx – qHTS for induction of synthetic lethality in tumor cells producing 2HG: qHTS for the HT-1080-IDH1KD cell line; HT-1080 IDH1 knockdown viability, ATP luminescence, 48 h; Potency, µM (top dose mostly 46.1 µM), inactives show at the top dose activity, negative = toxicity, hits mostly cytotoxic; 360,000 compounds, 2% hits; AID 686971, 2013;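 also: 0% = DMSO wells and -100% = cell-free medium wells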
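Luminescent ATP read-out (CellTiter-Glo, 10 min at room temperature) after 48 h compound exposure at 37 °C gave viability of IDH1-knockdown HT-1080 cells. Activity was normalised to DMSO and cell-free wells, then fitted as concentration-response curves.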
TGFb inhibitor – qHTS for Inhibitors of TGF-b. 410,000 compounds, 1.2% hits. Potency, µM (doses to about 46.1 µM), for the others: at the highest dose activity, negative = inhibition, hits mostly inhibitors. HepG2 CAGA-GFP TGF-b/SMAD3 reporter, GFP fluorescence, 18 h; TGF-beta stimulated, 500 pg/mL final; also: % is scaled to controls: 0 for no effect and ±100 for the full control effect; nearly all actives have a fitted effect of over 65% in size
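HEPG2 CAGA-GFP, 1000 cells/well; 2 h settle, 37 C; cpd via pin tool; TGF-b 500 pg/mL final; 18 h, 37 C; GFP imaging ex488/em500-530; %Activity normalised to -TGF-b and +DMSO controls; CRC fit, curve class.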
ATXN viability – Viability Counterscreen for Primary qHTS for Inhibitors of ATXN expression; S2 cells (HEK-293 line with an ATXN2-luciferase reporter) viability, CellTiter-Fluor protease fluorescence, 24 h; AID 651635, 2014; Potency, µM (top dose mostly 56.7 µM), hits mostly cytotoxic; 400,000 compounds, 0.49% hits; also: nearly all actives have a fitted effect of over 40% in size
HepG2 tox – qHTS for Inhibitors of TGF-b: Cytotox Counterscreen. HepG2 CAGA-GFP viability, ATP luminescence, 18 h. Potency, µM (highest dose often 46.1 µM), inactives show top-dose activity change, negative = cytotoxicity, most hits filed as cytotoxic. 410,000 compounds, 0.76% hits
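CellTiter-Glo luminescence gave cytotoxicity after 18 hours at 37 degrees C. The cells were HepG2 CAGA-GFP in 1% FBS DMEM, stimulated with 500 pg/mL TGF-beta after compound addition. %Activity was normalised to no-cell wells (complete cell-killing) and DMSO (no toxicity), and curves were fitted and classified.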
* = called active by the depositor; i = inactive; ? = inconclusive; . = no result shown. Compounds with a hit are over-represented: about 3.8% of the library has one in this group of screens. Calls follow the shape of the dose curve; as a rule, active = well fitted curve in the direction sought with a large enough effect; inconclusive = small, poorly fitted or top-dose-only effect, or another doubt; inactive = no such curve, though single readings can be large; an effect the other way counts as inactive or inconclusive. Potency is read from the fitted curve at half-maximal effect.

SMILES | ATXN2 expr inh | HT1080NT lethal | HT1080 IDH1KD tx | TGFb inhibitor | ATXN viability | HepG2 tox
CC(NC(=O)Nc1nnc(C(F)(F)F)s1)(C(F)(F)F)C(F)(F)F | ? | 7.3µM* | 3.3µM* | ? | ? | -43%
O=C(Nc1cccc(F)c1)N1CCc2nc(NCc3cccc(Oc4ccccc4)c3)ncc2C1 | 0% | 23µM* | ? | ? | ? | -15%
Cc1cc(-c2ccccc2)nc(N/N=C/c2ccccc2)n1 | ? | 0% | -7% | ? | i | -46%
O=C(Nc1cc(S(=O)(=O)N2CCCCC2)ccc1Cl)c1ccncc1 | . | 3% | -10% | 8% | ? | -15%
Cc1ccc2[nH]c(=O)c3cc(C(=O)NCCCN4CCC(C)CC4)sc3c2c1 | 28µM* | . | . | -1% | 20µM* | -57%
CCc1cccc2sc(N3CCN(C(=O)c4ccc([N+](=O)[O-])o4)CC3)nc12 | ? | -25% | ? | 18µM* | . | -96%
Cc1ccc(CN2C[C@H](Sc3ccccn3)C[C@H]2C(=O)Nc2ccc3sc(C)nc3c2)c(C)c1 | . | . | . | . | i | .
COc1cc(-c2coc3c(C(=O)NCc4ccc(OC)c(OC)c4)cccc23)ccc1O | ? | ? | 3.3µM* | ? | 16µM* | -59%
O=C(Nc1ccc(/C=C/c2ccc(NC(=O)c3cc(S(=O)(=O)O)c4cccnc4c3O)cc2S(=O)(=O)O)c(S(=O)(=O)O)c1)c1cc(S(=O)(=O)O)c2cccnc2c1O | . | . | . | . | i | .
O=C(NCc1ccc(F)cc1)c1ccccc1OCc1ccccc1 | 7% | 0% | ? | -11% | i | 6%
O=C(CSc1nnc(-c2ccc(F)cc2)c2ccccc12)Nc1cccc(Cl)c1 | 7% | -2% | -12% | -19% | ? | -16%
Cc1nc2ccc(NC(=O)c3cccs3)cc2c(=O)n1Cc1ccc(Cl)cc1 | 14µM* | 6.3µM* | ? | ? | ? | -30%
Cc1ccc(NC(=O)Cn2c(O)c(N=NC(=O)c3cc4ccccc4cc3O)c3ccccc32)cc1 | ? | 21µM* | ? | 0% | . | -42%
O=C(C(=Cc1ccccc1)CN1CCCCC1)c1ccccc1 | ? | ? | 4.6µM* | ? | 8.4µM* | -101%
S=c1[nH]cnc2sc(Nc3ccccc3)nc12 | . | -8% | -10% | 1% | 11µM* | 11%
O=C(CSc1ncccn1)NCC1Cc2cccc(-c3ncccn3)c2O1 (stereo not drawn) | . | . | . | . | i | .
COCC(=O)Nc1cc(C(=O)N2CCCCC2c2nccs2)c2c(c1)nc(-c1ccncc1)n2C (stereo not drawn) | . | . | . | . | i | .
COc1ccc(-n2c(-c3ccc(Cl)cc3)cc3c2CC(C)(C)CC3=O)c(OC)c1 | ? | . | . | 18µM* | ? | -50%
C=CCNC1=C(Cl)C(=O)c2ccccc2C1=O | -36% | -15% | -26% | ? | i | 13µM*
CC(=O)Nc1cc(-c2ccc(N3CCN(C)CC3)cc2)cn2c(-c3cccc(C(C)=O)c3)cnc12 | -37% | -19% | -29% | ? | i | -59%
CC(C)Nc1ncnc2c1ncn2[C@H]1CN(Cc2ccc(-c3ccccc3)cc2)C[C@@H](CO)O1 | ? | ? | ? | -10% | i | -26%
CNC(=O)c1nnsc1S(=O)(=O)c1ccc(Cl)cc1 | ? | ? | 2.9µM* | 11µM* | ? | 18µM*
Cc1ccc(C2c3c(-c4ccccc4O)n[nH]c3C(=O)N2CCc2ccccc2)cc1 (stereo not drawn) | . | . | . | 11µM* | . | -95%
COc1cnc(-c2ccccn2)nc1N(C)C | 16µM* | ? | 5.8µM* | -27% | ? | -17%
Cc1cccnc1C(NC(=O)C1CCN(CCOc2ccc(F)cc2)CC1)c1ccc(Cl)cc1 (stereo not drawn) | 0% | ? | 16µM* | ? | ? | 11µM*
SMILES | ATXN2 expr inh | HT1080NT lethal | HT1080 IDH1KD tx | TGFb inhibitor | ATXN viability | HepG2 tox
CCCN1CCN(CC2=C(C(=O)OCC)C(c3ccc(Cl)cc3)NC(=O)N2)CC1 (stereo not drawn) | -10% | . | . | -22% | i | -30%
O=C(N[C@@H]1C/C=C\C[C@H](CC(=O)N(CCO)Cc2ccccc2)C(=O)NC[C@@H](c2ccccc2)OC1=O)OCC1c2ccccc2-c2ccccc21 | 0% | ? | ? | 7.9µM* | ? | -66%
Oc1c(C(c2ccc(Cl)cc2)N2CCOCC2)sc2nc(-c3ccco3)nn12 (stereo not drawn) | -23% | . | . | -29% | i | -38%
Cc1ccc2[nH]c(=O)c(CN(CCc3ccccc3)C(c3nnnn3Cc3ccco3)C(C)C)cc2c1 (stereo not drawn) | ? | ? | 16µM* | 21% | ? | 7%
CC(C)c1ccc(S(=O)(=O)/N=C2\C=C(NS(=O)(=O)c3ccccc3)C(=O)c3ccccc32)cc1 | -5% | -27% | ? | ? | ? | -46%
Cc1ccc(N=C2C(=O)Nc3ccc(Br)cc32)cc1 | -14% | ? | ? | 0% | i | -17%
CC(=O)N1CCc2c(sc3nc(SCC(N)=O)n(-c4ccc(F)c(Cl)c4)c(=O)c23)C1 | 4% | . | . | 3% | i | -18%
Cc1ccc2nc(-c3ccc(NC(=S)NC(=O)C(C)C)cc3)sc2c1 | 70% | 2.8µM* | 1.6µM* | -2% | i | 0%
O=C(Nc1nnc(C(F)(F)F)s1)C1COc2ccccc2O1 (stereo not drawn) | 14% | ? | 23µM* | ? | i | -38%
COc1ccc(C(=O)NC(=S)NNC(=O)c2cnccn2)cc1 | ? | ? | 2.9µM* | 3% | i | -29%
CN(C)CCCNc1cc(N2CCN(C3CCCCC3)CC2)c2noc3c2c1C(=O)c1ccccc1-3 | . | . | . | 275% | . | 16µM*
O=C(/C=C/c1ccc([N+](=O)[O-])s1)N1CCCCC1 | ? | ? | 23µM* | 13µM* | ? | 11µM*
COc1ccccc1Nc1c2c(nc3ccc(NC(=O)/C=C/c4cccc(OC)c4OC)cc13)CCCC2 | . | . | . | ? | . | -75%
COc1ccc(OCC(=O)N(Cc2cccc(OC)c2)C2CCS(=O)(=O)C2)cc1 (stereo not drawn) | . | . | . | 2% | . | -13%
CO/N=C/NC(=O)NOCc1ccc(Cl)cc1Cl | 4% | -8% | -12% | 2% | i | 18%
